The list is not random: actives were taken first. Their share in the collection is about 0.21%.
Bim-Bcl-2 = human Bim-Bcl-2 interaction inhibition | AID 950 | inhibition, % at 10 µM | P10415 | actives 0.06% (n = 190,000) | Bead-based flow cytometry, Bim peptide-Bcl-2 binding; in the data active = inhibition above about 40%;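 also: 0% = no compound wells with probe peptide and 100% = reference peptide inhibitor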
Target sequence (P10415 whole entry, looked up): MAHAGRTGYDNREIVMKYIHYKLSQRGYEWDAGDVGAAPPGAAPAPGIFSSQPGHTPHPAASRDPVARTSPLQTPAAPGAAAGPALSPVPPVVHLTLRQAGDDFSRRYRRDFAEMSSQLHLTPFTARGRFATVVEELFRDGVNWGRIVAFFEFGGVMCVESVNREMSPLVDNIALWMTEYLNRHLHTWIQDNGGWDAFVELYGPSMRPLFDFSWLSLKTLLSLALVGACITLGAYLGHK
Bcl-XL Bim block = disrupts Bim peptide binding to human Bcl-XL; inhibition, % at 10 µM; actives 0.04% (n = 190,000); Q07817; bead flow cytometry, fluorescence; AID 1007
Bim-Bfl-1 = human Bim-Bfl-1 interaction inhibition; Bead-based flow cytometry, Bim-Bfl-1 binding inhibition; Q16548; actives 0.12% (n = 190,000); inhibition, % at 10 µM;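 also: 0% = wells without compound plus tracer and 100% = blocker peptide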
Target sequence (Q16548 whole entry, looked up): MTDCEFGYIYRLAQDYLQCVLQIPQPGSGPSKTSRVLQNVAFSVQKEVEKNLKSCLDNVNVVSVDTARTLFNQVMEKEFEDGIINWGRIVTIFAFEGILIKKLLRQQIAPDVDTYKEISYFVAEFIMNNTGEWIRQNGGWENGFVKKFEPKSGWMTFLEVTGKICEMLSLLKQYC
Bcl-W Bim block = inhibitors of Bim-Bcl-W interaction, human | inhibition, % at 10 µM | actives 0.02% (n = 190,000) | bead-based flow cytometry, Bim peptide-Bcl-W binding | Q92843;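 also: 0% = bound tracer without compound and 100% = peptide blocker; higher means less fluorescent Bim peptide bound to Bcl-W beads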
Target sequence (Q92843 whole entry, looked up): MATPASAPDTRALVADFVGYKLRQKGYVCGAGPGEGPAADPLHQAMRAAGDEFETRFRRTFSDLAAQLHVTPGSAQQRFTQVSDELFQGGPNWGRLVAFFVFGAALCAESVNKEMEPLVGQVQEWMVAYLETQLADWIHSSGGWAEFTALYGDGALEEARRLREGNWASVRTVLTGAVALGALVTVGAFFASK
Furin inhibitor = inhibitors of human furin | purified furin, fluorogenic substrate cleavage | P09958 | inhibition, % at 20 µM or 30 µM | actives 0.061% (n = 220,000); in the data active = inhibition above about 25%
Bcl-B Bim block = human Bim-Bcl-B interaction inhibition. bead-based flow cytometry, Bim peptide-Bcl-B binding. inhibition, % at 10 µM. actives 0.073% (n = 190,000). AID 951;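 also: 0% = tracer peptide without compound and 100% = reference inhibitor peptide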
* hit, by the source's call; . = not tested or not shown. Rule as the data show it, unless noted: active = inhibition above about 40%.

SMILES	Bim-Bcl-2	Bcl-XL Bim block	Bim-Bfl-1	Bcl-W Bim block	Furin inhibitor	Bcl-B Bim block
COc1cc(Br)cc(CNc2ccc(F)c([N+](=O)[O-])c2)c1O	-1.0	2.0	-4.0	0.0	-14.2	-3.0
Cc1cccc2c1NC1(CCCC1)CC2C (centres undefined)	.	.	.	.	-15.1	.
Oc1ccc(C2=Nn3c(nnc3-c3ccco3)SC2)cc1O	17.0	55.0*	15.0	35.0	-5.2	36.0
Cc1c(N=C/C=C2/N(C)c3ccccc3C2(C)C)c(=O)n(-c2ccccc2)n1C	-13.0	-3.0	-2.0	-4.0	26.3*	0.0
COc1ccc(CCNC(=O)C2CCCN(c3ncccn3)C2)cc1 (centres undefined)	-1.0	-3.0	-5.0	1.0	-11.0	-2.0
O=C(Nc1ccccc1)Nc1ccc2ncoc2c1	41.0*	59.0*	13.0	14.0	-22.1	52.0*
CC(C)=NOc1nc(N(C)C)nc(N2CCOCC2)n1	.	.	.	.	-15.3	.
CCCOC1CCCN(C(=O)CCc2nnc(CCCCc3ccccc3)o2)C1 (centres undefined)	-3.0	-3.0	-4.0	-3.0	-22.9	-1.0
CCOc1ccc(Br)cc1S(=O)(=O)NCc1ccncc1	0.0	-2.0	-3.0	-1.0	-15.4	-3.0
N#Cc1cc(-c2ccccc2)nn1-c1ccccc1	9.0	3.0	57.0*	24.0	-14.1	-9.0
CCC(O)CNC(=O)CCc1nnc(C2(c3ccc(Cl)cc3)CCC2)o1 (centres undefined)	-6.0	-3.0	-12.0	-2.0	-25.5	-6.0
CCC(Sc1ncccc1C(=O)O)C(=O)N1CCCC1 (centres undefined)	-5.0	-11.0	-24.0	-2.0	28.4*	-9.0
Cc1ccc(C)n1-c1ccc(N2CCOCC2)c([N+](=O)[O-])c1	.	.	.	.	-9.6	.
Cc1ccc(-n2ccc(=O)c(-c3ccnc(SCc4cccc(Cl)c4)n3)n2)cc1	79.0*	12.0	56.0*	15.0	-16.3	74.0*
CC(C)=C1C(=O)NN(c2ccc(C)c(Cl)c2)C1=O	36.0	50.0*	43.0*	48.0*	-12.2	56.0*
O=C(Cc1cnc2ncnn2c1)N1CCc2c([nH]c3ccccc23)C1c1ccccc1F (centres undefined)	-4.0	-5.0	-4.0	-2.0	-15.0	-8.0
CCOC(=O)c1c2c3c(c(Cl)ccc3[nH]c1=O)C(=O)c1ccccc1-2	21.0	51.0*	10.0	33.0	-24.9	20.0
COCCn1c(N)c(C(=O)Nc2sc3c(c2C(=O)OC)CCCC3)c2nc3ccccc3nc21	17.0	41.0*	7.0	27.0	-10.7	25.0
CNC(=S)N1N=C(c2ccc(C)cc2)CC1c1ccc(Br)cc1 (centres undefined)	-7.0	0.0	-11.0	0.0	-13.7	-8.0
CC1C=CCC2C(=O)N(c3ccc(OC(=O)c4cccs4)cc3)C(=O)C12 (centres undefined)	79.0*	3.0	55.0*	-6.0	-17.2	70.0*
Cc1ncoc1C(=O)N1CCCC(C(=O)c2ccc(-c3ccccc3)cc2)C1 (centres undefined)	-1.0	-5.0	-7.0	-3.0	-21.7	-9.0
COc1ccc2c3c(cccc13)N(C)N=C2C	40.0*	27.0	73.0*	70.0*	-8.5	26.0
CCOc1ccc(C(=O)Nc2ccc(N3CCN(C)CC3)cc2)cc1Br	-6.0	-3.0	-15.0	0.0	26.0*	10.0
COC(=O)C(C(C)=O)C1=C/C(=N\S(=O)(=O)c2ccc(C)cc2)c2ccccc2C1=O (centres undefined)	-6.0	-6.0	-9.0	1.0	-13.1	-6.0
COC(=O)c1[nH]c2ccccc2c1NC(=O)CN1CCC(C(N)=O)(N2CCCCC2)CC1	-7.0	-2.0	-6.0	0.0	28.1*	-1.0
SMILES	Bim-Bcl-2	Bcl-XL Bim block	Bim-Bfl-1	Bcl-W Bim block	Furin inhibitor	Bcl-B Bim block
COc1cc(OC)c([N+](=O)[O-])cc1/C=N/NC(=O)c1ccncc1	21.0	13.0	38.0	40.0*	-16.2	7.0
CCc1cc(C(c2ccccn2)N2CCN(C)CC2)c(NC(=O)c2ccccc2)s1 (centres undefined)	0.0	-4.0	2.0	-3.0	25.1*	-3.0
O=C1NC(SCCCF)=N/C1=C/c1ccc(-n2cncn2)cc1	.	.	.	.	-10.4	.
CC(=O)Nc1sc2c(c1C(c1ccccc1Cl)N1CCN(CCO)CC1)CCCC2 (centres undefined)	27.0	10.0	20.0	9.0	-17.1	18.0
CCOC(=O)CSC1=NC(=O)/C(=C\c2ccc(OC(C)=O)cc2)S1	12.0	2.0	58.0*	9.0	-7.1	6.0
CCC(=O)OCCNc1cc(Sc2nc3ccccc3s2)c2nonc2c1[N+](=O)[O-]	2.0	3.0	54.0*	9.0	-3.8	6.0
CC(=O)Nc1cc(-c2ccc(Cl)cc2)nn1-c1ccccc1	2.0	-2.0	1.0	-1.0	27.6*	-3.0
Cc1cccc(NC(=O)Cn2nnc3ccccc32)c1	3.0	-1.0	-2.0	1.0	-15.8	0.0
C/C(=N/NC(=O)Cc1cccn1C)c1ccccc1	4.0	4.0	9.0	7.0	-18.9	0.0
CCN(CC(=O)NCc1ccc(Cl)cc1)C(=O)c1ccc(S(=O)(=O)N(C)C)cc1	-3.0	-6.0	-3.0	-5.0	-21.3	-3.0
Cn1ccc(-c2ccccc2)n1	2.0	-3.0	-3.0	-1.0	-12.4	-2.0
CC(C)=C1C(=O)NN(c2cccc(Cl)c2)C1=O	2.0	-9.0	4.0	-2.0	-9.9	0.0
Cc1ccc(NC(=S)N2CCn3cccc3C2c2cccnc2)cc1 (centres undefined)	-1.0	-4.0	-1.0	-1.0	-14.4	18.0
CN(C)CCNC(=O)C(=O)C1C(=O)Nc2ccccc21 (centres undefined)	78.0*	0.0	52.0*	-6.0	-3.4	70.0*
CCOC(=O)CSC1=NC(=O)/C(=C/c2ccc(Br)cc2)S1	-1.0	-2.0	33.0	1.0	-28.3	-5.0
CC1(C)CNC(=O)c2sc(NC(=O)c3ccccc3Cl)nc2C1	-2.0	0.0	-7.0	0.0	-15.2	-3.0
Cc1ccc2c(c1C)NC(C)CC2C (centres undefined)	-9.0	-4.0	-11.0	2.0	26.4*	-7.0
CC(NC(=O)c1ccnn1C)C1CCCO1 (centres undefined)	0.0	-4.0	-5.0	0.0	-26.3	0.0
Cc1[nH]c2ccccc2c1C(=O)COC(=O)c1c(-c2c(F)cccc2Cl)noc1C	28.0	41.0*	43.0*	29.0	-6.2	21.0
Clc1cccc(Cl)c1CNc1ccc(N2CCCC2)cc1	21.0	4.0	59.0*	25.0	-4.6	2.0
CC(=O)Nc1cc(-c2ccccc2)nn1Cc1ccc(Cl)cc1	-1.0	-3.0	-2.0	-3.0	-18.2	-2.0
CC1=CC(C)(C)N(C(=O)CNC2CCCC2)c2cc(C)ccc21	-11.0	-3.0	-7.0	-4.0	-30.5	-9.0
CN(C)c1ccc(P(=O)(OCc2ccccc2)C(O)c2ccccc2)cc1 (centres undefined)	.	.	.	.	-17.0	.
COc1ccc(CNC(=S)Nc2ccc(OC)cc2)cc1	-5.0	-7.0	-16.0	-6.0	-21.1	-6.0
